According to PubChem BioAssay (NCATS):
Inconclusive results are not listed. Activity calls are given as the source filed them. Calls come from the whole dose curve; as a rule, active = well fitted activation curve with a large enough effect; inconclusive = small, poorly fitted or top-dose-only effect; inactive = no such curve, though single readings can be large or run the other way.

target: Arylsulfatase A (Homo sapiens) (UniProt P15289); experiment: qHTS screen for enhancers of Arylsulfatase A (ASA1): LOPAC Validation Assay (AID 720538); conditions: ASA enzyme activity, LOPAC qHTS enhancer assay; series mostly up to 57.5 µM
Excerpt: Lysosomal storage diseases (LSDs) are caused by genetic mutations in genes encoding proteins important for normal lysosomal function. In affected patients, symptoms are usually not manifested unless the mutations result in more than 90% reduction of enzymatic activity of a specific lysosomal enzyme. […] Small molecules could function as enzyme enhancement agents by binding to and stabilizing mutant misfolded proteins in the endoplasmic reticulum (ER), allowing them to evade the ER associated degradation (ERAD), and eventually reach the lysosome. Moreover, small molecules is hypothesized to be able to enhance the residual activity of deficient lysosomal enzyme by either interacting directly with the mutant enzyme or indirectly by acting in different cellular pathways; resulting to increased levels of the mutant and partially functional protein in the lysosomal compartment.
A cell based assay in 1536 well plate format was developed to evaluate activity of the lysosomal sulfatase ASA1 enzyme. ASA1 is deficient in metachromatic leukodystrophy (MLD), an LSD characterized by progressive neurodegeneration for which specific treatment is not available. Compounds that are active may therefore have some therapeutic application for this disease. This assay was used to validate the ASA1 qHTS using the Sigma LOPAC library. In this assay increase in signal = enhanced ASA1 activity. Activation is the desired outcome for this assay.
NIH Chemical Genomics Center [NCGC]
NIH Molecular Libraries Probe Centers Network [MLPCN]
Assay Submitter (PI): Gustavo Maegawa, Johns Hopkins University School of Medicine
[2] Gieselmann V, et al. Acta Paediatr Suppl. 2008; 97: 15-21
Four microliter (~8,000 cells/well) of SV40-transformed skin fibroblasts from an MLD patient (ASA-I179S) were seeded into a 1,536 solid white plate. Cells were left to adhere for 6 hrs, followed by addition of 23 nL of compounds. Cells were incubated with compounds for 48h at 37 degree C and 5% CO2. Four microliter of 1 mM pNCS substrate/lysis buffer (0.5mM pNCS final concentration) was added and incubated for 14h at room temperature. To stop the reaction, […] of 5 N of NaOH (1N NaOH final concentration) was then added and fluorescence was measured using the ViewLux plate reader (Ex=525 nm; Em=598 nm).

Chain of Arylsulfatase A (Homo sapiens) (P15289 whole entry, looked up): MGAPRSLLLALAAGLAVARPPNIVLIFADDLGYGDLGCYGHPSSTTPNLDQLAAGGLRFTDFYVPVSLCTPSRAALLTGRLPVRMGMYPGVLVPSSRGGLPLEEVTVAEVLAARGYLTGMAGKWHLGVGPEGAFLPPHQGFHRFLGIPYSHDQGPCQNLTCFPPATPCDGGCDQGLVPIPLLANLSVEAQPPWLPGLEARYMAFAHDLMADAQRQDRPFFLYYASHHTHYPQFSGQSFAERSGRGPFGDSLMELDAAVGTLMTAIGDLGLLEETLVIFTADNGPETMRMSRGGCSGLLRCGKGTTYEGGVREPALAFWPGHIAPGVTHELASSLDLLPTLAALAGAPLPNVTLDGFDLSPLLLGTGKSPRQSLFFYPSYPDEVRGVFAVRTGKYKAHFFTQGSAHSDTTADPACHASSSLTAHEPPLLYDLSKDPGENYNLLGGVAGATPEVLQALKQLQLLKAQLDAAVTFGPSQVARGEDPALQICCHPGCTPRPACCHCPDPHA

| Structure (SMILES) | outcome |
| --- | --- |
| C[C@]12CCC(=O)C=C1CC[C@@H]1[C@@H]2[C@@H](O)C[C@@]2(C)[C@H]1CC[C@]2(O)C(=O)CO | inactive |
| O=C1CCc2cc(OCCCCc3nnnn3C3CCCCC3)ccc2N1 | inactive |
| CNC[C@H](O)c1cccc(O)c1 | inactive |
| O=C1CCC(N2C(=O)c3ccccc3C2=O)C(=O)N1 (stereo not drawn) | inactive; inhibitor; fitted 0.0301 uM |
| NC(=O)c1cnccn1 | inactive |
| Cc1[nH]c(=O)c(C#N)cc1-c1ccncc1 | inactive; inhibitor; fitted 5.3582 uM |
| CC(C)C[C@H](NC(=O)[C@@H](O)[C@H](N)Cc1ccccc1)C(=O)O | inactive |
| c1ccc([C@H]2CN3CCSC3=N2)cc1 | inactive |
| Nc1ccc(S(=O)(=O)Nc2ccnn2-c2ccccc2)cc1 | inactive |
| CCCCNc1cc(C(=O)O)cc(S(N)(=O)=O)c1Oc1ccccc1 | inactive |
| Nc1ncnc2nc(-c3ccc(N4CCOCC4)nc3)cc(-c3cccc(Br)c3)c12 | inactive |
| Cc1cccc(-c2[nH]c(C(C)(C)C)nc2-c2ccc3nccnc3c2)n1 | inactive |
| Cc1cn[nH]c1 | inactive |
| O=c1n(CCCN2CCN(c3cccc(Cl)c3)CC2)nc2ccccn12 | inactive |
| NCCCC(N)(C(=O)O)C(F)F (stereo not drawn) | inactive |
| CCOC(=O)C1=C[C@]2(CC)CCCN3CCc4c(n1c1ccccc41)[C@@H]32 | inactive |
| OC(CCN1CCCCC1)(c1ccccc1)C1CC2C=CC1C2 (stereo not drawn) | inactive |
| Cc1[nH]c(=O)c(C#N)cc1-c1ccc2nccn2c1 | inactive |
| CC(C)(C)NCC(O)c1ccc(O)c(CO)c1 (stereo not drawn) | inactive; inhibitor; fitted 8.4921 uM |

| Structure (SMILES) | outcome |
| --- | --- |
| Nc1nc2c(ncn2COCCO)c(=O)[nH]1 | inactive |
| CC(C[N+](C)(C)C)OC(N)=O (stereo not drawn) | inactive |
| N[C@@H]1CONC1=O | inactive |
| CCCC(CCC)C(=O)O | inactive |
| CN1CCN(CCCN2c3ccccc3Sc3ccc(C(F)(F)F)cc32)CC1 | inactive |
| N=c1nc(N2CCCCC2)cc(N)n1O | inactive |
| NNCCc1ccccc1 | inactive |
| O=c1[nH]cnc2[nH]ncc12 | inactive |
| CCN(CC)CCCC(C)Nc1ccnc2cc(Cl)ccc12 (stereo not drawn) | inactive |
| CCC(C)N(C)C(=O)c1cc2ccccc2c(-c2ccccc2Cl)n1 (stereo not drawn) | inactive |
| CC(C)NCC(O)COc1ccc(COCCOC(C)C)cc1 (stereo not drawn) | inactive; inhibitor; fitted 0.3793 uM |
| CC(C)(Sc1ccc(CCN(CCCCC2CCCCC2)C(=O)NC2CCCCC2)cc1)C(=O)O | inactive |
| Cc1cnc(NC(=O)C2=C(O)c3ccccc3S(=O)(=O)N2C)s1 | inactive |
| OC(CN1CCC(Cc2ccc(F)cc2)CC1)c1ccc(Cl)cc1 (stereo not drawn) | inactive |
| Cc1ccccc1C(OCCN(C)C)c1ccccc1 (stereo not drawn) | inactive |
| CC(=O)Oc1ccccc1C(=O)O | inactive |
| CCn1cc(C(=O)O)c(=O)c2cc(F)c(N3CCNC(C)C3)c(F)c21 (stereo not drawn) | inactive |
| O=C(Nc1nc2ccccc2n1CCN1CCOCC1)c1cccc([N+](=O)[O-])c1 | inactive |
| NC[C@H](O)c1ccc(O)c(O)c1 | inactive |
